Screening data as filed in PubChem.
This excerpt belongs to a sample that is enriched for hits.
TbPYK inhibitor: T. brucei pyruvate kinase inhibition. Q57TT1. TbPYK enzyme, Kinase-Glo Plus ATP luminescence, 45 min. Potency, µM (series often up to 76.8 µM), without a hit: at the top dose activity, negative = inhibition, most hits filed as inhibitors. 410,000 compounds, 0.12% hits; note: potency is the fitted concentration of half-maximal effect; % is set by controls: 0 for no effect and ±100 for the full control effect; nearly all actives have a fitted effect of over 50% in size
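Activity of T. brucei pyruvate kinase was followed by Kinase-Glo Plus luminescence after the enzyme reacted 45 min at room temperature with 130 uM ADP (final) and substrate. Test compounds were added before ADP at multiple concentrations.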
LmPK inhibitor: LmPK (Leishmania mexicana) enzyme inhibition. Potency, µM (titrated, usually from 57.5 µM), without a hit: top-dose activity change, negative = inhibition, hits mostly inhibitors. purified LmPK, Kinase-Glo ATP luminescence, 1 h. AID 1721. 290,000 compounds, 0.37% hits. Q27686; note: potency is the fitted concentration of half-maximal effect; % is set by controls: 0 for no effect and ±100 for the full control effect
Target sequence (Q27686 whole entry, looked up): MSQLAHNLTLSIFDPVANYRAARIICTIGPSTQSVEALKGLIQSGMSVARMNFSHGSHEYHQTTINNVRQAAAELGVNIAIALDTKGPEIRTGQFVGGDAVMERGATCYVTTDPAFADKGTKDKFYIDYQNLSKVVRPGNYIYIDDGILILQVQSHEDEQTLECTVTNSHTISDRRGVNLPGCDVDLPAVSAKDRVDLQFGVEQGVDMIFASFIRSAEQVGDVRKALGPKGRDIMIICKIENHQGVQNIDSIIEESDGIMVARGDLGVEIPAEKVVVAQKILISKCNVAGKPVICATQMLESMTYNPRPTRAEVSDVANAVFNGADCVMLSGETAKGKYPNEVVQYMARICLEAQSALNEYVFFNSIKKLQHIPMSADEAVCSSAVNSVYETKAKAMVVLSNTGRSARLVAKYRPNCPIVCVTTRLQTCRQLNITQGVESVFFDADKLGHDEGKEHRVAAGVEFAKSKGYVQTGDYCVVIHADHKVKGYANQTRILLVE
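In 50 mM imidazole pH 7.2 with 7 mM MgCl2, LmPK (0.1 nM) turned over PEP (0.5 mM) and ADP (0.1 mM) for 1 h at room temperature. Luciferase read-out of ATP.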
RE007 growth inh: less growth of the S. pombe RE007 Vpr strain. S. pombe RE007 Vpr strain, BacTiter-Glo ATP luminescence, 24 h. Potency, µM (doses to about 92.2 µM), for inactives: at the top dose activity change, negative = less growth, actives largely listed as inhibitors. 360,000 compounds, 0.21% hits. AID 651644; active = well fitted falling curve with a large enough effect; note: potency is the fitted concentration of half-maximal effect; % is set by controls: 0 for no effect and ±100 for the full control effect; nearly all actives have a fitted effect of over 50% in size
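Fission yeast RE007 carrying one integrated HIV-1 vpr copy, seeded at OD 0.01 in PMG+AL medium with 23 nL pinned compound. Grown 24 h at 30 degrees; viability read by BacTiter-Glo luminescence after 5 min.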
Giardia FBPA inh: inhibitors of Giardia lamblia fructose-1,6-bisphosphate aldolase; purified Giardia FBPA; 290,000 compounds, 0.71% hits; AID 2451; A8B2U2; Potency, µM (doses to about 59.6 µM), without a hit: at the top dose activity, negative = inhibition, most hits filed as inhibitors; note: potency is the fitted concentration of half-maximal effect; % is set by controls: 0 for no effect and ±100 for the full control effect; nearly all actives have a fitted effect of over 55% in size
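40 nM FBPA preincubated 10 min at RT with compound (up to 57.5 uM final), then substrate plus GAPDH/TPI/NAD/arsenate coupling and diaphorase/resazurin added. Fluorescence read after 20 min at RT, 525/598 nm.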
CHX counter: counter-screen hit for Shiga toxin inhibitors, cycloheximide | max response, % | AID 2314 | 300,000 compounds, 12% hits | cell reporter, cycloheximide protein synthesis inhibition counterscreen; in the data active = max response mostly above about 13%, no sharp cut-off; inactive = mostly below about 14%; note: read at 38.3 µM for the half of the compounds with a filed dose; 0% is about no effect
Shiga inhibitor: blocks Shiga toxin action in Vero cells; Vero cells, Shiga toxin protein synthesis inhibition reporter; inhibition, % at 38.7 µM; 290,000 compounds, 9.2% hits; in the data active = inhibition mostly above about 28%, no sharp cut-off; inactive = mostly below about 43%; note: 0% is about no effect
* marks the source's active call; other numbers are inactive results; ? = inconclusive; nt = not tested or not shown; + = active, no number; [ ] = another dose, or the depositor's remark. Unless noted, calls come from the whole dose curve; as a rule, active = well fitted curve in the direction sought with a large enough effect; inconclusive = small, poorly fitted or top-dose-only effect, or another doubt; inactive = no such curve, though single readings can be large; an effect the other way counts as inactive or inconclusive.

SMILES	TbPYK inhibitor	LmPK inhibitor	RE007 growth inh	Giardia FBPA inh	CHX counter	Shiga inhibitor
Oc1[nH]c2ccccc2c1N=NC(=S)NCCc1ccccc1	-1%	2%	nt	3%	12	2
O=C(Nc1nccs1)c1cnccn1	4%	2%	4%	-20%	2	24
CCC/C=C/C1C(=O)C2OC2C2(OCC(CC)(CC)CO2)C1CO (configuration not stated)	nt	nt	nt	1%[12.9 µM]	nt	nt
COc1ccc(CC(=O)NNc2ncnc3c2cnn3-c2ccc(C)cc2)cc1OC	-4%	5%	6%	9%	15*	33
CCc1ccc(C(=O)OCC(=O)NC2CCCC2)cc1	-1%	1%	1%	8%	30*	45
Cc1cc(C2=NNC(=NC3CC3)SC2)c(C)n1-c1c(C)n(C)n(-c2ccccc2)c1=O	-19%	3%	-1%	-8%	1	-9
Nc1nc(-c2ccc(F)cc2)cs1	-10%	-2%	-15%	?	16	38
CCCCN=C1NN=C(c2cccc([N+](=O)[O-])c2)CS1	-12%	0%	-2%	-4%	24*	84*
Cc1cccc(N2CCN(C(=O)c3cnn(-c4ccccc4Cl)c3C3CCN(C(=O)OC(C)(C)C)CC3)CC2C)c1 (configuration not stated)	-1%	nt	nt	nt	nt	nt
O=C(COC(=O)c1ccccc1NC(=O)c1ccco1)Nc1ccc2c(c1)OCO2	-13%	0%	-6%	7%	17*	59
CC(C)C[C@@H](CC(=O)N[C@@H](CCC(=O)O)CC(=O)O)NC(=O)[C@@H]1CCCC[C@H]1NC(=O)C[C@H](CCCN)NC(=O)C[C@H](CO)NC(=O)[C@@H]1CNCC[C@H]1N	nt	nt	nt	0%	nt	nt
O=C(NC12CC3CC(CC(C3)C1)C2)c1cccc(OC(F)F)c1	0%	-5%	47%	9%	42*	72*
Cc1ccc([N+](=O)[O-])c(OCCCN2C(=O)NC(C)(C)C2=O)c1	6%	4%	10%	14%	19*	57
O=C1CCCCN1CCc1c[nH]c2ccccc12	-9%	3%	?	-13%	25*	+
O=C1C[C@H](c2ccc(-c3ccccc3)cc2)N1S(=O)(=O)c1ccccc1[N+](=O)[O-]	nt	nt	nt	?	-3	6
Cc1cccc(NC(=O)c2ccc(NCC3CCCO3)c([N+](=O)[O-])c2)n1 (configuration not stated)	-4%	0%	0%	-12%	19*	68*
N/C(CSc1ccccn1)=N\OCc1c(Cl)cccc1Cl	-1%	4%	2%	4%	18	45*
CC(C)CCN(Cc1ccco1)C(=O)c1cc2c(s1)-c1ccccc1OC2	5%	nt	nt	nt	nt	nt
N#C/C(=C\Nc1ccc2c(c1)OCCO2)c1nc2ccccc2[nH]1	8%	-1%	-11%	-23%	60*	83
O=C(COC(=O)c1ccccc1NC(=O)c1ccco1)NCC1CCCCC1	-2%	1%	-8%	-1%	0	18
O=C(N/N=C/c1ccc2c(c1)OCO2)c1ccc(COCC(F)(F)C(F)F)cc1	1%	-6%	-7%	nt	-3	-2
CCOC(=O)C1(Cc2ccccc2C)CCCN(C(=O)CN2CCCCC2=O)C1 (configuration not stated)	0%	-3%	12%	0%	7	29
CC1CCCCN1C(=O)CSc1nc(-c2ccccc2)cc(=O)[nH]1 (configuration not stated)	-6%	-4%	26%	1%	-3	-3
O=C(Nc1ccccn1)c1ccc(NC(=O)c2ccco2)cc1	-11%	-24%	-14%	-3%	40*	71*
COc1ccc(C)cc1NC(=O)CCc1c(C)nn(-c2ccc(N3CCCCC3)nn2)c1C	-10%	-1%	-1%	9%	18*	45
CC(=O)Oc1ccc(Oc2ccc(-c3noc(C)n3)cc2)cc1	7%	-6%	?	-10%	32*	83*
O=c1c2cnn(-c3ccc(F)cc3)c2ncn1Cc1ccccc1Cl	-5%	nt	nt	nt	nt	nt
Cc1cccc(OCC(=O)N2CCC(c3ccccc3)C2)c1 (configuration not stated)	-3%	-1%	5%	-1%	30*	79*
CCCCC(CC)CCC(CC(C)C)OS(=O)(=O)O (configuration not stated)	0%	nt	nt	nt	nt	nt
COc1ccc(/C=C2\Cc3ccccc3C2=O)cc1OC	4%	-1%	-5%	0%	28*	75*
